Experimental data from PubChem BioAssay (Tox21).
Results filed as inconclusive are left out. Where a call stands in place of a potency, no number is given. Calls of active or inactive are those of the source. Unless noted, calls come from the whole dose curve; as a rule, active = well fitted curve in the direction sought with a large enough effect in the repeat runs; inconclusive = weak or mixed curves; inactive = no such curve, though single readings can be large; an effect the other way counts as inactive or inconclusive.

Key:
[1] = target: Luciferin 4-monooxygenase (Photinus pyralis) (UniProt P08659); assay: qHTS assay to identify small molecule inhibitors of firefly luciferase (AID 1224835); note: series mostly up to about 120 µM; nearly all actives have a fitted effect of over 25% in size
Luciferin 4-monooxygenase (Photinus pyralis), sequence (P08659 whole entry, looked up): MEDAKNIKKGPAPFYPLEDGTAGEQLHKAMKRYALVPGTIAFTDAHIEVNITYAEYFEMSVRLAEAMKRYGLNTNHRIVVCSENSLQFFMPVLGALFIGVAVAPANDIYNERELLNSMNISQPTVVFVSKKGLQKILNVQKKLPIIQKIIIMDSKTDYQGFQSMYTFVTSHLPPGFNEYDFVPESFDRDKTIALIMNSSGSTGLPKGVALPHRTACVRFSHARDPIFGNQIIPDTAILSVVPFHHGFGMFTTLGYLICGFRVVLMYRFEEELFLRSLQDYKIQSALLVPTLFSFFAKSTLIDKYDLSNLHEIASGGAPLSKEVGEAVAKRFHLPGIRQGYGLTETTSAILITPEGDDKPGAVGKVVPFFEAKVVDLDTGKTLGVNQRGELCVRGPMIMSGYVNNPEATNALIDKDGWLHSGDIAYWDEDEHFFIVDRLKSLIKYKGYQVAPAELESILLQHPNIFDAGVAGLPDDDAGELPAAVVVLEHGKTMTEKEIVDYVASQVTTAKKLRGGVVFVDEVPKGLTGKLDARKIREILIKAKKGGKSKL
Method in brief: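 Biochemical qHTS: compounds run as interplate titrations against purified firefly enzyme, with D-luciferin and ATP each at its KM concentration. Light output recorded by CCD imaging.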

[2] = qHTS assay to identify small molecule agonists of the constitutive androstane receptor (CAR) signaling pathway - cell viability counter screen (AID 1224836); note: series mostly up to about 92 µM; nearly all actives have a fitted effect of over 45% in size
Method in brief: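 Compound titrations (15 concentrations) went onto HepG2-CYP2B6-hCAR cells 4 h after seeding, alongside PK11195 at a final 0.75 uM; a 23 h, 37 C/5% CO2 incubation preceded CellTiter-Fluor viability measurement.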

[3] = target: Nuclear receptor subfamily 1 group I member 3 (Homo sapiens) (UniProt Q14994); assay: qHTS assay to identify small molecule antagonists of the constitutive androstane receptor (CAR) signaling pathway (AID 1224838);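 note: HepG2 cells stably expressing hCAR with CYP2B6 luciferase reporter stimulated by CITCO; nearly all actives have a fitted effect of over 40% in size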; note: potency is the fitted concentration of half-maximal effect
Nuclear receptor subfamily 1 group I member 3 (Homo sapiens), sequence (Q14994 whole entry, looked up): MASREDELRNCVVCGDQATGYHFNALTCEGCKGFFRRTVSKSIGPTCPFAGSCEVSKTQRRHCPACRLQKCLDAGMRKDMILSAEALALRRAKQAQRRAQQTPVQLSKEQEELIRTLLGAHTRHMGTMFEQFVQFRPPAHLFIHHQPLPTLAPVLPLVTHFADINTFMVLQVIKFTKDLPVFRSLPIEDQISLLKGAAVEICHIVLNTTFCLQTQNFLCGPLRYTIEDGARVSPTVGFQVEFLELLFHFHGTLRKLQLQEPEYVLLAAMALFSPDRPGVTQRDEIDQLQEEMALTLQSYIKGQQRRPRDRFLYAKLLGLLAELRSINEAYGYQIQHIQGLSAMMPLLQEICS
Method in brief: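 Antagonist mode used CITCO at a final 50 nM to activate CAR in human hepatoma HepG2 cells carrying stable hCAR and a 2.2 kb CYP2B6 promoter-luciferase construct. Compounds were tested at 15 concentrations over 24 h, with luminescence as the end point.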

[4] = target: Nuclear receptor subfamily 1 group I member 3 (Homo sapiens) (UniProt Q14994); assay: qHTS assay to identify small molecule agonists of the constitutive androstane receptor (CAR) signaling pathway (AID 1224839); note: series mostly up to about 92 µM; nearly all actives have a fitted effect of over 15% in size
Method in brief: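 In this screen, CAR-driven CYP2B6 promoter activity is measured by luminescence in HepG2-CYP2B6-hCAR cells after 24 h with test compounds and 0.75 uM PK11195 (final concentration).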

[5] = qHTS assay to identify small molecule antagonists of the estrogen related receptor signaling pathway with the pleiotropic PPARgamma coactivator (PGC) from Tox21 10K library - cell viability counter screen (AID 1224840; active = well fitted cell-killing curve with a large enough effect in the repeat runs, not every such curve was filed as active; note: nearly all actives have a fitted effect of over 40% in size; note: potency is the fitted concentration of half-maximal effect)
Method in brief: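 Multiplexed viability counter screen in the PGC/ERR cell line: cells treated with DMSO-dissolved compounds for 17.5 hours at 37 C, then viability measured as CellTiter-Fluor fluorescence.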

[6] = qHTS assay to identify small molecule agonists of the hypoxia (HIF-1) signaling pathway - cell viability counter screen (AID 1224844; calls by dose curve; note: nearly all actives have a fitted effect of over 50% in size)
Method in brief: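 Cytotoxicity was measured in parallel with the HRE-driven beta-lactamase readout: after 17 hrs of compound exposure at 37C, HRE-bla ME-180 cells received CellTiter-Glo and luminescence was recorded 30 min later.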

[7] = qHTS assay to identify small molecule antagonists of the constitutive androstane receptor (CAR) signaling pathway - cell viability counter screen (AID 1224837); note: series mostly up to about 92 µM; nearly all actives have a fitted effect of over 45% in size
Method in brief: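 Viability was measured with CellTiter-Fluor in a HepG2 line carrying stably transfected hCAR and a CYP2B6-2.2kb construct. Cells were exposed for 23 hr at 37 C to 15 compound concentrations with 50 nM CITCO as agonist.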

[8] = qHTS assay to identify small molecule agonists of the estrogen related receptor signaling pathway with the pleiotropic PPARgamma coactivator (PGC) from Tox21 10K library (AID 1224842); note: nearly all actives have a fitted effect of over 15% in size
Method in brief: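 PGC/ERR reporter cell line, 2,000 cells per well, incubated 6 h at 37 C before 23 nL compound in DMSO was added. After 18 h at 37 C, One-Glo luminescence read following 30 min at room temperature.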

[9] = target: Thyrotropin receptor (Homo sapiens) (UniProt P16473); assay: qHTS assay to identify small molecule agonists of the thyroid stimulating hormone receptor (TSHR) signaling pathway (AID 1224843; calls by dose curve; note: nearly all actives have a fitted effect of over 45% in size; note: potency is the fitted concentration of half-maximal effect)
Thyrotropin receptor (Homo sapiens), sequence (P16473 whole entry, looked up): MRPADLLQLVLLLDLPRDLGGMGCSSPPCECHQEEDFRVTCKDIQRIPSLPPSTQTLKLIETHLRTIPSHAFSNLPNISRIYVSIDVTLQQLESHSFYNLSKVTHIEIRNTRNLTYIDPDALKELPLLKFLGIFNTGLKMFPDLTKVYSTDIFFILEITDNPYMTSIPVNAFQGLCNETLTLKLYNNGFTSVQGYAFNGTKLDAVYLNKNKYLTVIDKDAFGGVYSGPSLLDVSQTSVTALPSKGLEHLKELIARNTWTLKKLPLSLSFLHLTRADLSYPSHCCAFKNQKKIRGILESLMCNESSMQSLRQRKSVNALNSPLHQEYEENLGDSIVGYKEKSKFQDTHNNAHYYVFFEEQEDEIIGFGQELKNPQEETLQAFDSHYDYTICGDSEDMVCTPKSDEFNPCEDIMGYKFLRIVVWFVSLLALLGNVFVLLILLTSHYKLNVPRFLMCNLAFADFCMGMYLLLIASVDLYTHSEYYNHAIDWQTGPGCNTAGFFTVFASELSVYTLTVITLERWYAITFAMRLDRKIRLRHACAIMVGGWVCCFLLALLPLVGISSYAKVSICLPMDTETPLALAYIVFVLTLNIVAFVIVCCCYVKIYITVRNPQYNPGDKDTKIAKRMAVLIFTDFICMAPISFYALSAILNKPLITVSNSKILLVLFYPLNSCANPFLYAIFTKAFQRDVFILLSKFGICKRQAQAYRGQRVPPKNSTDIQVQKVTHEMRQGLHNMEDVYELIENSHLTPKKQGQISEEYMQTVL
Method in brief: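 Agonist-mode screen: TSHR HEK293 cells received test chemicals for half an hour at room temperature, then HTRF cAMP detection reagents for one hour prior to fluorescence measurement. Each chemical ran as a 15-concentration series, triplicated.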

[10] = qHTS assay to identify small molecule antagonists of the estrogen related receptor signaling pathway with the pleiotropic PPARgamma coactivator (PGC) from Tox21 10K library (AID 1224841; call rule not given here; note: series mostly up to about 92 µM; actives are mostly falling curves and most rising ones were filed inactive; nearly all actives have a fitted effect of over 50% in size)
Method in brief: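 Steps: plate 2,000 PGC/ERR cells per well; incubate 6 h at 37 C with 5% CO2; transfer compounds from DMSO stocks by pin tool; incubate 18 h at 37 C; add One-Glo; measure luminescence 30 min later.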

Row | Structure (SMILES) | Potency [1] | Potency [2] | Potency [3] | Potency [4] | Potency [5] | Potency [6] | Potency [7] | Potency [8] | Potency [9] | Potency [10]
1 | C=CC(=O)OCC(C)OCC(C)OCC(C)OC(=O)C=C (centres undefined) | inactive | inactive | inactive | inactive | 54.5 µM (active) | inactive |  |  |  | 
2 | CC(C)(Oc1ccc(Cl)cc1)C(=O)OCCCOC(=O)C(C)(C)Oc1ccc(Cl)cc1 | inactive | inactive |  |  |  | inactive | inactive |  |  | 
3 | CCOc1ccc2[nH]cc(C(=O)NCc3ccccc3)c(=O)c2n1 | inactive | inactive | inactive |  | inactive |  |  | inactive | inactive | 
4 | NC(=S)N/N=C/c1cccnc1 | inactive | inactive | inactive | inactive | inactive | inactive |  | inactive |  | inactive
5 | Cc1c(Cn2ccnc2)c2ccccc2n1CCC(=O)O | inactive | inactive |  |  |  | inactive | inactive |  | inactive | 
6 | CCOC(=O)C1=C(C)NC(C)=C(C(=O)OC)C1c1cccc([N+](=O)[O-])c1 (centres undefined) | inactive | inactive | inactive | inactive |  | inactive |  |  | inactive | 
7 | O=C(/C=C/c1ccc(O)c(O)c1)O[C@@H]1C[C@](O)(C(=O)O)C[C@@H](O)[C@H]1O | inactive | inactive |  |  | inactive | inactive |  |  |  | 
8 | Cl/C(=C\n1cncn1)c1ccc(Cl)cc1Cl |  | inactive | inactive | inactive | inactive |  | inactive |  | inactive | inactive
9 | CC(=O)CC(=O)c1ccccc1 | inactive |  | 10.9 µM (active) | inactive | inactive |  |  |  |  | inactive
10 | N[C@H]1C(O)O[C@H](CO)[C@H](O)[C@@H]1O (some centres undefined) |  | inactive | inactive | inactive | inactive | inactive | inactive | inactive | inactive | inactive
11 | CN(C(=O)CCCOc1ccc2[nH]c(=O)ccc2c1)C1CCCCC1 | inactive |  | inactive |  | inactive | inactive | inactive |  | 0.335 µM (active) | inactive
12 | CCCCOCCOCCOCCOCCO | inactive | inactive |  |  | inactive | inactive |  |  | inactive | 
13 | CC(=O)/C(C)=C/C1C(C)=CCCC1(C)C (centres undefined) |  | inactive | inactive | inactive | inactive | inactive | inactive | inactive | inactive | inactive
14 | Cc1cc(NC(=O)C(=O)O)cc(C)c1Oc1ccc(O)c2c1CCC2 |  | inactive | inactive | inactive | inactive |  | inactive |  |  | inactive
15 | CN1CCC(=C2c3ccccc3C=Cc3ccccc32)CC1 |  | inactive | inactive | inactive | inactive |  | inactive |  | inactive | inactive
16 | COC(=O)C(C)=O |  | inactive | inactive | inactive | inactive | inactive | inactive | inactive | inactive | inactive

Row | Structure (SMILES) | Potency [1] | Potency [2] | Potency [3] | Potency [4] | Potency [5] | Potency [6] | Potency [7] | Potency [8] | Potency [9] | Potency [10]
17 | CCN(CC)C(C)CN1c2ccccc2Sc2ccccc21 (centres undefined) |  | inactive | inactive | inactive | inactive | inactive | inactive |  | inactive | 
18 | CC(C)(C)C(=O)OCOP(=O)(COCCn1cnc2c(N)ncnc21)OCOC(=O)C(C)(C)C | inactive |  |  |  |  |  |  |  | inactive | 
19 | CN1CCN(C2=Nc3cc(Cl)ccc3Nc3ccccc32)CC1 | inactive |  | inactive |  |  |  |  |  | inactive | 
20 | CCOC(=S)SSC(=S)OCC |  | inactive | inactive | inactive | inactive | inactive | inactive |  | inactive | 
21 | Cn1c(=O)c2c(ncn2CC(O)CO)n(C)c1=O (centres undefined) |  | inactive | inactive | inactive | inactive | inactive | inactive | inactive | inactive | inactive
22 | CC(C)(C)c1cc(O)c(C(C)(C)C)cc1O | inactive |  |  |  |  |  |  |  | inactive | 
23 | C=C(C)C(=O)OC(C)C |  | inactive | inactive | inactive | inactive |  | inactive |  | inactive | 
24 | CCOC(=O)CC(C)C |  | inactive | inactive | inactive | inactive | inactive | inactive |  | inactive | 
25 | CC[C@@H]1C[C@H](N(Cc2cc(C(F)(F)F)cc(C(F)(F)F)c2)C(C)=O)c2cc(C(F)(F)F)ccc2N1C(=O)OC(C)C | inactive |  | inactive | inactive | inactive |  | inactive |  |  | 
26 | COCCCCCCCCOCCC[Si](C)(O[Si](C)(C)C)O[Si](C)(C)C | inactive |  | 48.6 µM (active) | inactive |  | inactive |  |  |  | 
27 | CCCCOc1ccc(CC(=O)NO)cc1 | inactive |  | inactive | inactive | inactive |  |  |  |  | 
28 | O=[N+]([O-])c1cccc(Cl)c1Cl |  | inactive | inactive | inactive | inactive | inactive | inactive |  | inactive | inactive
29 | Cn1sccc1=O |  | inactive | 24.3 µM (active) | inactive | inactive |  | inactive |  | inactive | inactive
30 | CCCCCCCCCC=O | inactive | inactive |  |  |  | inactive |  |  | inactive | 
31 | C=C(C)C(=O)OCCOc1ccccc1 |  | inactive | inactive | inactive | inactive |  | inactive |  |  | inactive
